Laboratory results published in the supplement of paper PMC11732987, “Enantioselective OTUD7B fragment discovery through chemoproteomics screening and high-throughput optimisation” (Communications Chemistry, 2025).

Target: T1, VCPIP1 (UniProt Q96JH7)
T1 sequence (whole entry): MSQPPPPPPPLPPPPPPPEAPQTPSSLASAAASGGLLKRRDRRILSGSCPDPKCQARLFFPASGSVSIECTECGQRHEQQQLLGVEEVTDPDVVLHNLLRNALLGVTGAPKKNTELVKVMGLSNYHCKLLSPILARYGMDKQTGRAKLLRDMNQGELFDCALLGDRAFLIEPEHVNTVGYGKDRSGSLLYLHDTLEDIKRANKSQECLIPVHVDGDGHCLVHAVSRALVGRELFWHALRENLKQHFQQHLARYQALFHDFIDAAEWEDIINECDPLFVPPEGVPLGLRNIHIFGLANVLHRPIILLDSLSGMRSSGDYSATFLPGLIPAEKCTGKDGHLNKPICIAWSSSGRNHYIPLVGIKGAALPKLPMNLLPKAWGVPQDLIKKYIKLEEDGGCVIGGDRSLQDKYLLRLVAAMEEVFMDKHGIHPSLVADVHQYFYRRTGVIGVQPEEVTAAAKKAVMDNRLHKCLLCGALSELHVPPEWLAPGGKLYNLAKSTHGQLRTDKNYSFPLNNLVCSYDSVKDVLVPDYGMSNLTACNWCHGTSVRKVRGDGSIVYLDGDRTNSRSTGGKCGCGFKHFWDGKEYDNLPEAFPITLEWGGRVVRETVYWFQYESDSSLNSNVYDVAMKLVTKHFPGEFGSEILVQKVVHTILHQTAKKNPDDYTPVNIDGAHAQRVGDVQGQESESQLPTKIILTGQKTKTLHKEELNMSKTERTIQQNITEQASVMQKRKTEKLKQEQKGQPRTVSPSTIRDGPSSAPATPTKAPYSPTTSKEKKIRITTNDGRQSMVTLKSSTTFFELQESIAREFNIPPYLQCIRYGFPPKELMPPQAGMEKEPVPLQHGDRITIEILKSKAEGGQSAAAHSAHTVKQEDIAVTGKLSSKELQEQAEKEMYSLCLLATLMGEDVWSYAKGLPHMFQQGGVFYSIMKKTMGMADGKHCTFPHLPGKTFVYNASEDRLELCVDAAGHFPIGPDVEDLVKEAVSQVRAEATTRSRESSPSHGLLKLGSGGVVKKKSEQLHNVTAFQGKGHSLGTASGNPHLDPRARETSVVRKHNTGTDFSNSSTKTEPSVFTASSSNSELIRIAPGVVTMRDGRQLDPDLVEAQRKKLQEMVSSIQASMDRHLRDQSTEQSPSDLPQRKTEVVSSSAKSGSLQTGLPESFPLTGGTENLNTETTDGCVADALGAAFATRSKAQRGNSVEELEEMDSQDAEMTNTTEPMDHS
Assay: log2 ratio of Biotin-Ahx-Ub-VS probe labelling (fragment/DMSO); higher = less target engagement (more negative = stronger competition), active = hit call of the paper (q ≤ 0.05, log2 ratio ≤ -1)
Details: compound concentration: 200 uM; treatment time: 3 h
Method: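 Competitive ABPP in HEK293T cell lysate. Lysates were treated with each chloroacetamide fragment at 200 µM for 3 h, then with Biotin-Ahx-Ub-VS (0.5 µM, 1 h), NeutrAvidin-enriched and analysed by diaPASEF LC-MS/MS. Protein LFQ was median-normalised; average log2 ratio is fragment/DMSO from an unpaired t-test (n=3 treated, n=44 DMSO). Hits: q ≤ 0.05, log2 ratio ≤ -1, unique peptides ≥ 2.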

Row | SMILES | log2 ratio of Biotin-Ahx-Ub-VS probe labelling
1 | O=C(CCl)NCc1cccc(N2CCCC2=O)c1 | -1.04 (active)
2 | O=C(CCl)N1CCC(C(=O)N2CCCC2)CC1 | -0.191 (inactive)
3 | O=C(CCl)N(C1CCCC1)C1CCS(=O)(=O)C1 (stereo not given) | -0.0269 (inactive)
4 | O=C(CCl)N1CCCCC12CCOCC2 | -0.562 (inactive)
5 | Cc1cccc(C(CNC(=O)CCl)N2CCOCC2)c1.Cl (stereo not given) | -0.833 (inactive)
6 | CN(C(=O)CCl)c1nc2ccccc2s1 | -0.54 (inactive)
7 | Cc1cc(CC(C)NC(=O)CCl)n[nH]1 (stereo not given) | 0.107 (inactive)
8 | O=C(CCl)Nc1cccc(NC(=O)c2ccccc2)c1 | -2.42 (active)
9 | Cl.Cn1ncc2c1CC(NC(=O)CCl)CC2 (stereo not given) | -0.665 (inactive)
10 | O=C(CCl)NCc1ccc(N2CCOCC2)c(F)c1 | -2.18 (active)
11 | CN(C)C(=O)c1ccc(CNC(=O)CCl)cc1 | -0.952 (inactive)
12 | CC(C)n1nccc1NC(=O)CCl | -0.897 (inactive)
13 | O=C(CCl)N1CCOC(CCc2ccccc2)C1 (stereo not given) | -2.79 (active)
14 | O=C(CCl)Nc1cc(Cl)ccc1C(=O)O | -0.241 (inactive)
15 | COc1cccc(CN(C)C(=O)CCl)c1 | -0.854 (inactive)
16 | COc1ccc(C2CCCN2C(=O)CCl)c(OC)c1 (stereo not given) | -0.545 (inactive)
17 | O=C(CCl)Nc1ccc(F)cc1Cl | -1.05 (active)
18 | O=C(CCl)N1CCCC1c1ccsc1 (stereo not given) | -1.07 (active)
19 | O=C(CCl)N1CCc2nc[nH]c2C1c1ccc(Cl)cc1 (stereo not given) | -1.07 (active)
20 | O=C(CCl)Nc1cc2c(cc1Cl)OCCCO2 | -2.71 (active)

Row | SMILES | log2 ratio of Biotin-Ahx-Ub-VS probe labelling
21 | O=C(CCl)N1CCC[C@@H]1c1ccon1 | -0.499 (inactive)
22 | O=C(CCl)N1CCc2[nH]c3ccccc3c2C1 | -2.89 (active)
23 | C[C@@H](NC(=O)CCl)c1cccc(C#N)c1 | -0.466 (inactive)
24 | O=C(CCl)N1CCCC2CCCCC21 (stereo not given) | -2.13 (active)
25 | O=C(CCl)Nc1ccc2c(c1)OC(F)(F)O2 | -1.43 (active)
26 | CC1Cc2ccccc2N1C(=O)CCl (stereo not given) | -1.3 (active)
27 | O=C(CCl)NC1CCOc2ccccc21 (stereo not given) | -2.21 (active)
28 | Cc1ccn2cc(CNC(=O)CCl)nc2c1.Cl | -0.598 (inactive)
29 | Cc1cccc2nc(CCNC(=O)CCl)cn12.Cl | -1.77 (active)
30 | NC(=O)C(Cc1ccccc1)NC(=O)CCl (stereo not given) | -0.38 (inactive)
31 | O=C(CCl)NCc1ccc(Cl)cc1 | -1.16 (active)
32 | Cc1ccccc1OCC(=O)N1CCN(C(=O)CCl)CC1 | -1.16 (active)
33 | Cc1n[nH]c2c1CN(C(=O)CCl)CC2 | -1.02 (active)
34 | O=C(CCl)Nc1cc2c(cc1Cl)OCCO2 | -0.947 (inactive)
35 | Cc1cccc(N2CCC(NC(=O)CCl)C2=O)c1 (stereo not given) | -1.91 (active)
36 | O=C(CCl)Nc1cc(Cl)ccc1-n1cncn1 | -1.26 (active)
37 | Cc1ccc(N(CCC#N)C(=O)CCl)cc1C | -2.17 (active)
38 | CCCn1nccc1NC(=O)CCl | -0.41 (inactive)
39 | CNC(=O)C1CCN(C(=O)CCl)CC1 | -0.28 (inactive)
40 | O=C(CCl)N(C1=CCCCC1)C1CC1 | -0.286 (inactive)
